We go through 60 compounds from ChEMBL document CHEMBL3988442, “University of Dundee, Small-Polar-MMV Screening Library” (2021).

Hit rate of the full screen: of about 66,000 compounds, about 960 (1.5%) showed an effect of 50% or more. What follows is part of a selection rich in strong results, with near analogues and random picks from the rest.

The experiment has as its system Trypanosoma brucei. Briefly: Trypanosoma brucei 72 hour study. The experiment is classed as functional, organism-based. Details: scale not given: in the data most compounds retested in dose-response had high values.

Take `CC(=O)Nc1ccc(Oc2cc(C)nc(C3CCNCC3)c2)cc1.Cl`: the “Percent Effect” value (30.3 µM, […]) amounted to 0.5571%.

Take `Cc1cc(Oc2ccc(NC(=O)C3CC3)cc2)cc(C2CCNCC2)n1.Cl`: the “Percent Effect” value (30.3 µM, […]) came out at 99.81%.

Regarding `CC(=O)Nc1ccc(Oc2cc(C)nc(C3CCCNC3)c2)cc1.Cl` (stereo not given), the “Percent Effect” value (30.3 µM, […]) is reported as -25.31%.

For the compound `NC(=O)CN1CCC(Nc2ccnc3ccc(Cl)cc23)CC1`, the “Percent Effect” value (30.3 µM, […]) turned out to be 62.45%.

In the case of `CS(=O)(=O)N1CCC(Nc2ccnc3ccc(Cl)cc23)CC1`, the “Percent Effect” value (30.3 µM, […]) is recorded as -667%.

For `COCC(=O)N1CCC(Nc2ccnc3ccc(Cl)cc23)CC1`, the “Percent Effect” value (30.3 µM, […]) was -10.12%.

With `O=C1N(Cc2ccc(F)c(F)c2)CCCC1(O)CNCC1CCCCC1` (stereo not given), the “Percent Effect” value (30 µM, 30.03 µM) is on record as -26.1%.

For the compound `CC(NC(=O)CCC(C)(C)C)C(=O)Nc1ccc(-n2cncn2)cc1` (stereo not given), the “Percent Effect” value (30 µM, 30.03 µM) is on record as -4.525%.

As for `O=C1N(Cc2ccc(F)c(F)c2)CCCC12CCN(C1CCCCC1)C2` (stereo not given), for the setting “30 µM, 30.03 µM”, the “Percent Effect” value was determined as 6.711%.

`O=C1N(Cc2ccc(F)c(F)c2)CCCC12CCN(C1CCSCC1)C2` (stereo not given): the “Percent Effect” value (30 µM, 30.03 µM) is recorded as 50.02%.

As to `O=C1N(Cc2ccc(F)c(F)c2)CCCC12CCN(C1CCCC1)C2` (stereo not given), the “Percent Effect” value (30 µM, 30.03 µM) is on record as -86.64%.

With `COCCNC(=O)[C@@]12CCO[C@@H]1CCN(Cc1ccc(OC)cc1)C2.O=C(O)C(F)(F)F`, the “Percent Effect” value (30 µM, 30.03 µM) was found to be 7.509%.

For the compound `CS(=O)(=O)c1ccc(CN2C[C@H]3CC[C@@H]2CN(c2ncccn2)C3)cc1`, the “Percent Effect” value (30 µM, 30.03 µM) was -59.99%.

For `Cc1ccc(C#N)c(N2CCC(c3nccn3CCN(C)C)CC2)n1`, the “Percent Effect” value (30 µM, 30.03 µM) is given as 57.26%.

On to `Cc1ccc(C#N)c(N2CCC(c3nccn3Cc3cscn3)CC2)n1`, for which the “Percent Effect” value (30 µM, 30.03 µM) came out at 31.21%.

On to `CN(C)CCn1ccnc1C1CCN(c2cc(N)nc(N)n2)CC1`, for which, for the setting “30 µM, 30.03 µM”, the “Percent Effect” value amounted to 1.166%.

For `O=C1C[C@H]2CC[C@@H](CN1)N2C(=O)CCc1ccc2c(c1)OCO2`, the “Percent Effect” value (30.3 µM, […]) is listed as 6.652%.

Take `Cc1ccc(C2=CCN(C(=O)C3CCN(C)C(=O)C3)CC2)cc1` (stereo not given): the “Percent Effect” value (30.3 µM, […]) is recorded as -12.11%.

As to `COc1ccc(C2=CCN(C(=O)C3CCN(C)C(=O)C3)CC2)cc1` (stereo not given), the “Percent Effect” value (30 µM, 30.03 µM) worked out at 57.6%.

On to `COc1ccc(C2=CCN(C(=O)C3CCC3)CC2)cc1`, for which the “Percent Effect” value (30.3 µM, […]) is on record as -20.1%.

Turning to `CC(C)OCCCN(Cc1ccncc1)Cc1cccc(F)c1.Cl`, the “Percent Effect” value (30.3 µM, […]) is -29.62%.

Regarding `Cc1ccccc1C1(C(=O)NCCN2CCC(C)CC2)CCOCC1`, the “Percent Effect” value (30.3 µM, […]) worked out at 1.423%.

On to `N#Cc1c(Cl)nsc1NCC1(c2ccccc2)CCC1`, for which the “Percent Effect” value (30.3 µM, […]) is reported as 100.1%.

Turning to `COc1ccccc1C1(CNc2snc(Cl)c2C#N)CCOCC1`, for the setting “30.3 µM, […]”, the “Percent Effect” value is 0.1302%.

In the case of `COc1ccccc1C1(CNc2snc(Cl)c2C#N)CCCC1`, the “Percent Effect” value (30.3 µM, […]) is 35.81%.

For `Cc1cccc(N2CCc3ncc(CNc4ccccn4)n3CC2)n1.O=C(O)C(F)(F)F.O=C(O)C(F)(F)F`, the “Percent Effect” value (30.3 µM, […]) is -45.99%.

As to `Cl.NCC(=O)N1CCCC1c1nccnc1Nc1ncccn1` (stereo not given), the “Percent Effect” value (30.3 µM, […]) is given as -17.2%.

As for `C=C(C)CN1CCN(Cc2cnc(-c3ccc(OC)cc3)nc2)CC1.O=C(O)CC(O)(CC(=O)O)C(=O)O`, for the setting “30.3 µM, […]”, the “Percent Effect” value is 2.32%.

As for `Cc1ccc(N[C@@H]2CN(Cc3cc(C)on3)C[C@@H]3CCCO[C@@H]32)nn1.O=C(O)C(F)(F)F.O=C(O)C(F)(F)F`, the “Percent Effect” value (30.3 µM, […]) is reported as -34.05%.

Turning to `Cc1noc(C)c1CNc1c(N2CCCC2)cccc1N1CCCC1`, the “Percent Effect” value (30.3 µM, […]) amounted to 99.93%.

With `Cc1noc(CNc2c(N3CCCC3)cccc2N2CCCC2)n1`, the “Percent Effect” value (30.3 µM, […]) is -1.503%.

Take `COc1ccccc1N1CCC(NCc2c(C)noc2C)C1` (stereo not given): the “Percent Effect” value (30 µM, 30.03 µM) is on record as -20.42%.

Turning to `O=C(NCc1ccco1)[C@@H]1CCO[C@@H]2CCN(C3CCOCC3)C[C@H]21.O=C(O)C(F)(F)F`, the “Percent Effect” value (30 µM, 30.03 µM) is listed as -32.7%.

As for `CC(=O)N1[C@H](CN(C)C)C[C@@H]2CN(C(=O)c3ccno3)CC[C@@H]21.O=C(O)C(F)(F)F`, for the setting “30.3 µM, […]”, the “Percent Effect” value is 5.246%.

For the compound `Cc1nc(C)n(CC2CN(Cc3ccccc3OC(C)C)CCO2)n1` (stereo not given), the “Percent Effect” value (30.3 µM, […]) is on record as 101%.

`Cc1nc(C)n(CC2CN(Cc3ccccc3C#N)CCO2)n1` (stereo not given): under “30.3 µM, […]”, the “Percent Effect” value is listed as 19.46%.

Turning to `Cc1nc(C)n(CC2CN(Cc3cccc4ccccc34)CCO2)n1` (stereo not given), where the note is “30.3 µM, […]”, the “Percent Effect” value worked out at 20.23%.

Regarding `Cn1cc(CN2CCC[C@]3(C[C@@H](Oc4ncccc4F)CO3)C2)cn1.O=C(O)C(F)(F)F.O=C(O)C(F)(F)F`, the “Percent Effect” value (30.3 µM, […]) came to 0.8954%.

In the case of `CNC(=O)[C@H]1C[C@@H]2CN(Cc3ccccc3)C[C@H]1O2.O=C(O)C(F)(F)F`, for the setting “30.3 µM, […]”, the “Percent Effect” value turned out to be 0.1079%.

Consider `CN1CCN(c2ncccn2)CC(C(=O)N(C)C)C1` (stereo not given), for which the “Percent Effect” value (30.3 µM, […]) is -26.5%.

For the compound `CN(C)Cc1nc2c(o1)CN(S(=O)(=O)c1cccs1)C2.O=C(O)C(F)(F)F`, under “30.3 µM, […]”, the “Percent Effect” value is recorded as 5.819%.

With `CC(C)(C)c1nc(CN2CCc3onc(-c4cccc(F)c4)c3C2)no1`, the “Percent Effect” value (30 µM, 30.03 µM) came out at 51.86%.

`Cn1ncc(CN2CCc3onc(-c4cccc(F)c4)c3C2)c1C1CC1`: the “Percent Effect” value (30 µM, 30.03 µM) was determined as 32.05%.

In the case of `Fc1cccc(-c2noc3c2CN(Cc2cncn2C2CC2)CC3)c1`, for the setting “30 µM, 30.03 µM”, the “Percent Effect” value is recorded as 24.68%.

Turning to `CC(C)Cc1nc(CN2CCc3onc(-c4cccc(F)c4)c3C2)no1`, the “Percent Effect” value (30 µM, 30.03 µM) turned out to be 18.46%.

Take `CC(C)c1nc(CN2CCc3onc(-c4cccc(F)c4)c3C2)no1`: where the note is “30 µM, 30.03 µM”, the “Percent Effect” value is given as 51.01%.

For `CC(C(=O)N(C)C)N1CCc2onc(-c3cccc(F)c3)c2C1` (stereo not given), the “Percent Effect” value (30 µM, 30.03 µM) is reported as -18.33%.

Regarding `Cn1cc(CNC2CC3(CCN(S(C)(=O)=O)CC3)c3ccccc32)cn1.O=C(O)C(F)(F)F` (stereo not given), the “Percent Effect” value (30.3 µM, […]) is -14.03%.

As to `CC(C)c1nnc(N2C[C@@H]3CC[C@H](C2)N(CC2CCC2)C3)s1`, the “Percent Effect” value (30 µM, 30.03 µM) was -2.589%.

For `CN(C)Cc1cnc(C2CCN(C(=O)c3ccccc3F)C2)[nH]1.Cl` (stereo not given), the “Percent Effect” value (30.3 µM, […]) is 3.217%.

Take `O=C(Cn1ccc2sccc2c1=O)NCCCc1ccccc1`: the “Percent Effect” value (30 µM, 30.03 µM) was -11.95%.

For `Cn1cccc1C(=O)N1CCC2(CC1)CC(N1CCOCC1)C2.O=C(O)C(F)(F)F`, the “Percent Effect” value (30.3 µM, […]) is given as -54.57%.

Turning to `CN(C)C1(C(=O)NC2CCC(Oc3ccccc3C#N)CC2)CCC1` (stereo not given), the “Percent Effect” value (30 µM, 30.03 µM) is -17.82%.

As for `CN(C)CCN(C)C(=O)NC1CCC(Oc2ccccc2C#N)CC1` (stereo not given), under “30 µM, 30.03 µM”, the “Percent Effect” value stood at 7.047%.

Regarding `CCNC(=O)NC1CCC(Oc2ccccc2C#N)CC1` (stereo not given), the “Percent Effect” value (30 µM, 30.03 µM) is on record as 74.2%.

Regarding `CCOCc1ccc(CNc2cncc(-n3cccn3)n2)cc1`, the “Percent Effect” value (10 µM) was -32.35%.

Take `CC(NC(=O)C(C)(C)C)c1cc(O)nc(-c2cccnc2)n1` (stereo not given): where the note is “30.3 µM, […]”, the “Percent Effect” value was -7.147%.

Take `CC(=O)N1CCCN(C(=O)c2csc(-c3ccc(C)cc3C)n2)CC1`: for the setting “30 µM, 30.03 µM”, the “Percent Effect” value is 20.93%.

Consider `CC(=O)N1CCN(C(=O)c2csc(-c3ccc(C)cc3C)n2)CC1`, for which the “Percent Effect” value (10 µM) is -21.97%.

For `CC(=O)NCC1CCN(C(=O)c2csc(-c3ccc(C)cc3C)n2)CC1`, the “Percent Effect” value (30 µM, 30.03 µM) came to 56.57%.
